From PubChem BioAssay AID504332 (National Center for Advancing Translational Sciences (NCATS), 2011)
Among all 350,000 compounds or so, about 31,000 (8.9%) were called active. A call without a number means that no potency is given here. Roughly 15% stayed inconclusive and do not appear here. The call rests on the fitted dose curve; in most records, active means well fitted inhibition curve with a large enough effect; inconclusive means small, poorly fitted or top-dose-only effect; inactive means no such curve, though single readings can be large or run the other way. Only a selection was taken, and actives are over-represented in it overall.

Target: Histone-lysine N-methyltransferase EHMT2 (Homo sapiens) (UniProt Q96KQ7)
Assay: qHTS Assay for Inhibitors of Histone Lysine Methyltransferase G9a; further: nearly all actives have a fitted effect of over 75% in size
Conditions: G9a H3K9 monomethylation, AlphaScreen, 2 h; series mostly up to 59 µM
Outline: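 Using a bead-based AlphaScreen, monomethylated H3K9 product from 2 h room-temperature reactions (G9a 20 nM, peptide 500 nM, SAM 20 uM) was detected with 0.5 ug/mL rabbit anti-H3K9me1 antibody.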
Potency means the concentration at half of the fitted maximal effect.

Sequence of Histone-lysine N-methyltransferase EHMT2 (Homo sapiens) (Q96KQ7 913-1193 limits assumed): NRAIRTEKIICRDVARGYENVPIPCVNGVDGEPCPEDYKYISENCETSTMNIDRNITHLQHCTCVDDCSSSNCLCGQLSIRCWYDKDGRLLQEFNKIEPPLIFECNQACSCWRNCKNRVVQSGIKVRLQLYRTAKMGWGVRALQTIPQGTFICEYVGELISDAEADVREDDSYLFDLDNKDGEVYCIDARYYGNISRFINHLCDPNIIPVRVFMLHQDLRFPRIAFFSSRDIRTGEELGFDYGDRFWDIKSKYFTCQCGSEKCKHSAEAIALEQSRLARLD

SMILES | Potency | activity, negative = inhibition
Cc1ccccc1NC(=O)Cc1nc(COC(=O)c2cccnc2Cl)cs1 | inactive | 
O=C(Nc1ccccc1)C1CCN(C(=O)c2ccc(Br)cc2)CC1 |  | -4.25% [at 102 µM] (inactive)
COC(=O)c1cnn(-c2ccc(C(=O)Nc3ccc(OC(F)(F)F)cc3)cc2)c1N | inactive | 
Cc1nccn1CC(=O)N/N=C/c1ccc(O)c(O)c1 | 7.08 µM (active) | 
O=C(NNC(=O)c1cccc(S(=O)(=O)Nc2ccc(Cl)cc2)c1)c1ccc(=O)[nH]c1 |  | 17.2% [at 12.7 µM] (inactive)
COc1ccc(S(=O)(=O)N2CCOCC2)cc1NC(=O)CSc1ncnc2ccccc12 | inactive | 
CCOC(=O)Cc1ccc(NC(=O)Nc2c[nH]c(=O)[nH]c2=O)cc1 | inactive | 
O=C(Nc1ccccc1N1CCCC1)c1ccc(F)c(S(=O)(=O)N2CCOCC2)c1 |  | -5.62% [at 0.501 µM] (inactive)
O=C(C1CCN(S(=O)(=O)c2cnc[nH]2)CC1)N1CCN(Cc2ccc3c(c2)OCO3)CC1 |  | -12% [at 12.7 µM] (inactive)
CCN(CC)S(=O)(=O)c1ccc2[nH]c(=O)cc(C(=O)N(C)C3CCS(=O)(=O)C3)c2c1 (stereo not given) | inactive | 
COc1cc(NC(=O)CSC(=S)N2CCCC2)c(OC)cc1Cl |  | 13.5% [at 2.33 µM] (inactive)
CC(=O)NNC1=Nc2ccccc2N(C)C(C)C1 (stereo not given) | 31.6 µM (active) | 
C/C(=N\NS(=O)(=O)c1cccc([N+](=O)[O-])c1)c1cc2ccccc2o1 | 12.6 µM (active) | 
CCN(CC)c1cc(NC2CCCCC2)c2c3c(onc13)-c1ccccc1C2=O | 7.08 µM (active) | 
C=CCNC(=O)CSc1nc2sc(C)c(C)c2c(=O)[nH]1 | inactive | 
O=C(CCCn1c(SCC(=O)c2ccc(F)cc2)nc2ccccc2c1=O)NCc1ccco1 | inactive | 
COc1ccc(C(C(O)C(=O)c2c[nH]c3ccccc23)N2CCN(c3ccccc3)CC2)cc1 (stereo not given) | 25.1 µM (active) | 
CC1Cc2ccccc2N1S(=O)(=O)c1cccc(C(=O)NCC(c2ccco2)N2CCCC2)c1 (stereo not given) | 39.8 µM (active) | 
C=CCNC(=S)NNC(=O)c1ccc(Br)o1 | inactive | 
O=C(O)c1ccc2c(c1)N(Cc1ccc(F)cc1)C(=O)c1ccccc1S2=O (stereo not given) | inactive | 

SMILES | Potency | activity, negative = inhibition
CC1=C(C(=O)Nc2ccccc2)C(c2cccs2)C(C#N)=C(SCC#N)N1 (stereo not given) | 12.6 µM (active) | 
O=C(Nc1nnc(S(=O)(=O)N2CCCc3ccccc32)s1)c1cccc(F)c1 | inactive | 
CCOC(=O)CSc1nc2c(c(=O)n(C)c(=O)n2C)n1Cc1ccccc1F |  | 2.47% [at 102 µM] (inactive)
Cc1ccc(CNC(=O)CC(NC(=O)c2ccccc2)c2ccccc2)cc1 (stereo not given) |  | 12.4% [at 12.7 µM] (inactive)
CCc1ccc(NC(=O)CCNS(=O)(=O)c2cccs2)cc1 | inactive | 
O=C(CSc1ccccc1)Nc1ccc(C(=O)Nc2cccc(O)c2)cc1 |  | 15.3% [at 102 µM] (inactive)
Cc1ccc(C)c(N2CCN(C(=O)Cn3ncn4cccc4c3=O)CC2)c1 | inactive | 
CCCC(=O)Nc1ccc(NC(=O)c2sc3ccccc3c2Cl)cc1 | inactive | 
CSc1nc(Nc2ccc(F)cc2)cc(-c2ccccc2)n1 | inactive | 
COc1ccc(C(CNC(=O)c2ccc(S(=O)(=O)Nc3ccccc3C)cc2)N2CCOCC2)cc1 (stereo not given) |  | 19% [at 2.33 µM] (inactive)
CCc1ccc2oc(-c3ccc(NC(=O)c4cc5ccccc5o4)cc3)nc2c1 | inactive | 
COc1ccc(-c2c(C)c3ccc(O)c(CN4CCCC4)c3oc2=O)cc1OC | inactive | 
COC(=O)C1=C(C)N(C)C(=O)NC1c1ccc([N+](=O)[O-])o1 (stereo not given) | inactive | 
CCN(CC)C(=O)c1sc2nc(-c3ccccc3)ccc2c1N | 17.8 µM (active) | 
Cc1cccc(NC(=O)c2cccc(C(=O)Nc3cccc(C)c3C)n2)c1C | 50.1 µM (active) | 
CN(CC(=O)Nc1ccc(Cl)cc1)C(=O)CNC(=O)c1ccc2ccccc2c1 | inactive | 
COc1ccc(C)cc1N(CC(=O)N1CCC(C)CC1)S(=O)(=O)c1ccc(C)cc1 | inactive | 
CCNS(=O)(=O)c1cc(-c2nnc(Nc3cccc(C(F)(F)F)c3)c3ccccc23)ccc1C | inactive | 
COc1ccc(CCNC(=O)CN(C)S(=O)(=O)c2ccc3nc(C)sc3c2)cc1OC |  | -2.8% [at 102 µM] (inactive)
CCn1c2ccccc2c2nnc(N3CCN(c4cc(C)ccc4C)CC3)nc21 | inactive | 

SMILES | Potency | activity, negative = inhibition
COc1cc(NC(=O)c2cc(C3CC3)nc3c2c(C)nn3-c2ccccc2)cc(OC)c1 | inactive | 
O=[N+]([O-])c1ccccc1OCCCCN1CCCCC1 |  | -12.4% [at 102 µM] (inactive)
Cn1cnc([N+](=O)[O-])c1Sc1ccccc1 | inactive | 
CCc1cnc2c(c1SCC(=O)N1CCC(C)CC1)c(=O)n(C)c(=O)n2C | inactive | 
O=C(NC(c1ccccc1)c1ccccc1)N1CCN(CCO)CC1 | inactive | 
Cc1ccc2c(c1)c1c(c(=O)n(-c3ccccc3)c(=O)n1CC(=O)c1ccc(Cl)cc1)n2C | inactive | 
CCc1nc2c(cnn2-c2ccc(C)cc2)c(=O)n1-c1ccc(C)cc1 | inactive | 
O=C(NCCN1CCOCC1)/C(=C/c1ccc(F)cc1)NC(=O)c1ccccc1 | inactive | 
O=C1c2cccc3cc(Br)cc(c23)C(=O)N1Nc1ccccc1 | inactive | 
CN(C(=O)COC(=O)c1cc(=O)[nH]c2ccccc12)C1CCCCC1 |  | -20.6% [at 2.33 µM] (inactive)
Cc1cc(C)c(S(=O)(=O)N2CCC(C(=O)OCc3c(C)noc3C)CC2)c(C)c1 | inactive | 
CC(=O)c1cccc(NC(=O)c2nc(-c3ccccc3)n(-c3cccc(C)c3)n2)c1 | inactive | 
CCCOc1ccccc1-c1nc(SCCC(=O)O)n[nH]1 | 11.2 µM (active) | 
O=C(CN1C(=O)NC2(CCCCC2)C1=O)NCCc1c[nH]c2ccccc12 |  | 52.5% [at 102 µM] (inactive)
COc1ccc2c(c1)N(C)/C(=C1/SC(=S)N(NC(C)=O)C1=O)S2 | 70.8 µM (active) | 
COc1ccccc1C(=O)NC(=O)COC(=O)C1CC1 | inactive | 
CCSc1nc(O)c(C(c2cccc(OC)c2)c2c(O)nc(SCC)[nH]c2=O)c(=O)[nH]1 | 70.8 µM (active) | 
O=C1c2oc3ccccc3c(=O)c2C(c2cccc(O)c2)N1c1ccccn1 (stereo not given) | inactive | 
O=C(N/N=C\c1cccnc1)c1cc(-c2ccccc2)nc2c(Cl)cccc12 | inactive | 
CC(=O)c1c(C)[nH]c(C(=O)OCC(=O)Nc2c(C)cccc2C)c1C |  | -11.6% [at 12.7 µM] (inactive)
